In the library only some 3.5% were active in any assay of this set; here they are far more common.
Giardia FBPA inh: blocks Giardia fructose-bisphosphate aldolase activity; A8B2U2; purified Giardia FBPA; Potency, µM (highest dose often 59.6 µM), hits mostly inhibitors; 290,000 tested, 0.71% active; AID 2451; further: nearly all actives have a fitted effect of over 55% in size
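40 nM FBPA preincubated 10 min at RT with compound (up to 57.5 uM final), then substrate plus GAPDH/TPI/NAD/arsenate coupling and diaphorase/resazurin added. Fluorescence read after 20 min at RT, 525/598 nm.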
LmPK inh: LmPK (Leishmania mexicana) enzyme inhibition | Potency, µM (series often up to 57.5 µM), usual class: inhibitors | Q27686 | 290,000 tested, 0.37% active | purified LmPK, Kinase-Glo ATP luminescence, 1 h
Target sequence (Q27686 whole entry, looked up): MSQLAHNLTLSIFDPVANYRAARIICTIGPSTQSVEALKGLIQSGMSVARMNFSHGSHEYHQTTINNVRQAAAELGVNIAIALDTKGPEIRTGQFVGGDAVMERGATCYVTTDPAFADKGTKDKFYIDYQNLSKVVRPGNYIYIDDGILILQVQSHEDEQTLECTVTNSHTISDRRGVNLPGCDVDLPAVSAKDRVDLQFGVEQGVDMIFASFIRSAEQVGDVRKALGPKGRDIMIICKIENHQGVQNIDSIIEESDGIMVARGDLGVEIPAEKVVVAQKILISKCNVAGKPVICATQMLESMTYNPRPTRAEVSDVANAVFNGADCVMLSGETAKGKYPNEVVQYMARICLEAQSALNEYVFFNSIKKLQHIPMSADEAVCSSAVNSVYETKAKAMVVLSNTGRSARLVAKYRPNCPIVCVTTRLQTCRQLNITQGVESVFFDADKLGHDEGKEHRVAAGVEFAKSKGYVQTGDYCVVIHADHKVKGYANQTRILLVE
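ATP generated from ADP (0.1 mM) and PEP (0.5 mM) by 0.1 nM LmPK over 1 h at room temperature (pH 7.2 imidazole buffer) was detected by coupled luciferase luminescence. Values were normalized to uninhibited and no-enzyme wells.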
RE007 growth inh: less growth of the S. pombe RE007 Vpr strain. S. pombe RE007 Vpr strain, BacTiter-Glo ATP luminescence, 24 h. Potency, µM (doses to about 92.2 µM), actives largely listed as inhibitors. 360,000 tested, 0.21% active; active means well fitted falling curve with a large enough effect; inconclusive means small, poorly fitted or top-dose-only effect; inactive means no such curve, though single readings can be large or run the other way; further: nearly all actives have a fitted effect of over 50% in size
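Fission yeast strain RE007, carrying one chromosomally integrated HIV-1 vpr copy, was seeded at OD 0.01 in PMG+AL medium with 23 nL pinned compound. After 24 h at 30 °C and 99% humidity, viability was read by BacTiter-Glo luminescence.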
Sm TGR block: inhibitors of Schistosoma mansoni thioredoxin glutathione reductase; Q962Y6; purified TGR, DTNB reduction, TNB absorbance 405 nm; Potency, µM (highest dose often 114 µM), hits mostly inhibitors; 360,000 tested, 3% active; AID 485364; further: nearly all actives have a fitted effect of over 60% in size
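First, TGR (20 nM dispensed) and NADPH were mixed with compound. Second, a 15 min room-temperature incubation followed. Third, further NADPH and then DTNB were added to start the reaction. Finally, TNB absorbance was monitored kinetically.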
NS1 inh: influenza NS1 inhibition | Potency, µM (doses to about 46.1 µM) | 270,000 tested, 0.4% active | AID 2326; calls by dose curve; further: actives are rising curves; nearly all actives have a fitted effect of over 50% in size
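S. cerevisiae expressing influenza A NS1, grown in glucose, washed, then diluted 1:100 into pH 6.0 -URA galactose medium with 23 nl compound. Growth recovery read as OD600; NS1-free strain serves as control.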
Tb PYK inh: blocks Trypanosoma brucei pyruvate kinase; Potency, µM (highest dose often 76.8 µM), actives largely listed as inhibitors; TbPYK enzyme, Kinase-Glo Plus ATP luminescence, 45 min; Q57TT1; 410,000 tested, 0.12% active; further: nearly all actives have a fitted effect of over 50% in size
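Quantitative HTS: titrated library compounds versus trypanosomal pyruvate kinase in TEA buffer (pH 7.2) containing KCl, MgCl2, BSA and Tween-20. Reactions were initiated with ADP, 130 uM final. Kinase-Glo Plus luminescence was read after 45 min at RT.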
Hits are given with their value; - = inactive; ? = inconclusive; . = not tested or not shown; [ ] = dose if it differs, or a comment. Unless noted, the call rests on the fitted dose curve; in most records, active means well fitted curve in the direction sought with a large enough effect; inconclusive means small, poorly fitted or top-dose-only effect, or another doubt; inactive means no such curve, though single readings can be large; an effect the other way counts as inactive or inconclusive.

SMILES	Giardia FBPA inh	LmPK inh	RE007 growth inh	Sm TGR block	NS1 inh	Tb PYK inh
Cc1sc(-c2cc3c([nH]c2=O)CC(c2ccccc2)CC3=O)nc1-c1ccc(Cl)cc1 (stereo not drawn)	.	.	.	-	.	-
CCN(CCCNC(=O)c1ccc(Sc2ccc(Cl)cc2)c(NC(C)=O)c1)c1cccc(C)c1	.	.	.	-	.	-
FC(F)(F)c1cc(-c2ccco2)nc(NCc2ccco2)n1	-	-	-	?	-	-
CCOc1ccc(NC(=O)C(c2ccccn2)N(C(=O)CCl)c2ccc(OC)cc2)cc1 (stereo not drawn)	7.1µM	-	-	45µM	?	-
NC(=O)c1c(NC(=O)CSc2nnc(-c3ccco3)n2-c2ccccc2)sc2c1CCC2	-	-	-	22µM	1.4µM	-
COc1ccc(Cl)cc1Nc1ccc2cc(S(=O)(=O)N3CCCCC3)ccc2n1	.	.	.	-	.	-
COc1ccc(CCNC(=O)CS(=O)Cc2nc(-c3ccccc3Cl)oc2C)cc1OC (stereo not drawn)	.	-	-	56µM	-	-
O=C(N/N=C/c1ccc([N+](=O)[O-])s1)C(O)c1ccccc1 (stereo not drawn)	?	-	-	32µM	-	-
CC1=NN(c2ccccc2)C(=O)C1N=Nc1ccccc1 (stereo not drawn)	?	-	-	-	-	-
O=C(N/N=C/c1ccc(OCc2ccccc2)cc1)c1ccncc1	-	-	-	-	-	-
O=C1OC(c2ccc(F)cc2)=C/C1=C\c1ccc(O)cc1	-	-	-	12.6µM	-	-
CCc1nn(CC(=O)NCc2ccc(OC)c(OC)c2)c(=O)c2cc3sc(C)cc3n12	.	.	.	-	.	-
c1ccc(C[C@H]2CNCCN2CC2(c3ccccc3)CC2)cc1	.	.	-	45µM	.	-
Cc1ccc(OCCn2cccc2/C=C2/C(=O)NC(=O)N(Cc3ccco3)C2=O)cc1	-	-	-	14µM	-	-
CCc1nc2ccccc2n1CCc1ccccc1	-	-	-	-	.	-
Cc1ccc(C2c3c(oc4ccccc4c3=O)C(=O)N2c2nnc(C)s2)cc1 (stereo not drawn)	.	.	.	-	.	-
Cc1ccc(Cl)cc1N1CCN(C(=O)CCCn2c(=O)[nH]c3ccc(Br)cc3c2=O)CC1	.	.	.	-	.	-
Cc1cccc(C(=O)Nc2cccc(C(=O)N3CCOCC3)c2)c1	-	-	-	-	-	-
O=C(O)C1C2C=CC(O2)C1C(=O)Nc1ccc(S(=O)(=O)Nc2ccccc2)cc1 (stereo not drawn)	-	-	-	6.3µM	-	?
O=C1C([N+](=O)[O-])=C(O)c2cccc3cccc1c23	25µM	-	.	40µM	-	.
Cc1ccsc1/C=C1\CCc2ccccc2C1=O	-	?	13µM	-	-	?
COc1ccc(N2C(=O)CC(N3CCC(O)(c4cccc(C(F)(F)F)c4)CC3)C2=O)cc1 (stereo not drawn)	-	-	32µM	40µM	-	-
CN(C)S(=O)(=O)c1cccc(NC(=S)N2CCc3ccccc32)c1	-	-	-	?	.	-
N#CC(C#N)=C1C=CC=CN1/C(=C\c1ccco1)C(=O)c1ccc(Br)cc1	-	-	-	2.24µM	-	?
CCOc1ccc(C(=O)NCC(c2ccc3c(c2)OCO3)N2CCN(c3ccccc3F)CC2)cc1 (stereo not drawn)	.	.	.	-	.	-
SMILES	Giardia FBPA inh	LmPK inh	RE007 growth inh	Sm TGR block	NS1 inh	Tb PYK inh
Cc1ccc(Cn2cc(CCC(=O)NC3CCCCC3)c3ccccc32)cc1	.	.	.	-	.	-
N#Cc1c(-c2cccnc2)cc(-c2ccccc2)nc1N	-	-	-	-	-	-
CCC(C)Nc1ccc(NC(C)CC)cc1 (stereo not drawn)	.	.	?	32µM	.	-
Cn1c(O)c(N=NC(N)=S)c2ccccc21	.	.	.	.	.	-
O=C(NCCc1ccccc1)c1ccc2c(c1)CCN2S(=O)(=O)c1ccc(Cl)cc1	.	.	.	-	.	-
COCCn1c(NC(=S)NC(=O)C23CC4CC(CC(C4)C2)C3)cc(=O)[nH]c1=O	-	-	-	-	-	-
Clc1ccccc1Nc1nnc(-c2ccncc2)s1	-	4.5µM	32µM	-	-	?
Cc1cc(N)n2nc(-c3ccccc3)cc2n1	-	16µM	?	-	-	-
CC(=O)O[C@H]1CC(C)(C)C(=C=C/C(C)=C/C=C/C(C)=C/C=C/C=C(C)/C=C/C=C(\C)C(=O)C[C@@]23O[C@]2(C)C[C@@H](O)CC3(C)C)[C@](C)(O)C1	-	-	-	3.2µM	-	-
O=C1C=CC(O)(c2cc(=O)c3c(O)cc(O)cc3o2)C=C1	-	-	-	35µM	?	-
Cc1ccc(/C=C/C2=Cc3c(sc(NC(=O)CSc4n[nH]c(N)n4)c3C#N)C(C)(C)C2)o1	-	-	.	2.51µM	-	.
O=C(O)C/C=C(\NC(=O)OCc1ccccc1)C(=O)OCc1ccccc1	-	-[11.5 µM]	-	16µM	.	-
CC(C)(C)c1ccc(/C([O-])=C(/C(=S)NCc2ccco2)[n+]2ccccc2)cc1	?	-	.	56µM	-	.
CCOc1ccc(NC(=O)CN(C)C(=O)c2cc(C)on2)cc1OCC	.	.	-	-	.	-
C#CCNC(=O)C1=C[C@@H](c2cn(C(C)=O)c3ccccc23)C[C@@H](OCCCCO)O1	-	-	-	40µM	-	-
CC(C)c1ccc(C2c3c(-c4ccccc4O)n[nH]c3C(=O)N2CCc2ccccc2)cc1 (stereo not drawn)	.	.	.	-	.	-
O=C1C(Cl)=C(N2CCOCC2)C(=O)N1c1cccc(Cl)c1	-	-	-	?	-	-
C=C(C)CN(CC#N)CC(=C)C	.	.	.	.	-	.
C(=C\c1ccco1)/C=N/n1cnnc1	?	-	-	28µM	-	-
O=C1CC(c2c[nH]c3ccccc23)C(=O)N1 (stereo not drawn)	-	-	-	-	-	-
CN(C)S(=O)(=O)c1cccc(NC(=O)C2Cc3ccccc3CN2C(=O)c2ccco2)c1 (stereo not drawn)	-	-	-	17.8µM	-	-
Cc1cccc(N2CC(c3nc4ccccc4n3CCC3CCCCC3)CC2=O)c1 (stereo not drawn)	.	.	.	-	.	-
Cc1csc2nc(-c3ccc(NS(=O)(=O)c4cc(F)ccc4F)cc3)cn12	.	.	.	-	.	-
CCOCCCNC(=O)/C(C#N)=C/c1ccc(C)o1	-	-	-	39.8µM	-	-
C=CCN1C(=O)N/C(=C/c2ccc(N3CCOCC3)o2)C1=O	?	-	.	7.1µM	-	.
CC(C)CCC[C@@H](C)[C@@H]1CC[C@H]2C3=CC=C4CC(O)CC[C@]4(C)[C@H]3CC[C@@]21C (stereo partly drawn)	-	.	.	.	.	.
Nc1c(C(=O)Nc2ccc(OC(F)(F)F)cc2)nnn1Cc1ccccc1	.	.	.	-	.	-
